{"source": "the supplement of paper PMC8728848", "binders": {"B1": {"name": "HPA (Helix pomatia), Q2F1K8 (protein)", "chain": "MQAFYSGLLLLCVVAFAAAQRVQSGKIDCGNDAGWAKVPSDDPGRDNTRELAKNITFASPYCRPPVVLLSITQLDVEQSQNLRVIARLYSVSPTGFKASCYTWHNTKVYSMSISWISIENY"}}, "assay_in_all_cases": "glycan array binding signal (z-score within array); higher = stronger binding", "details_in_all_cases": "glycan notation: IUPAC condensed, linker removed", "key": {"[1]": {"target": "Fuc(a1-2)Gal(b1-3)GlcNAc(b1-3)[Gal(b1-4)[Fuc(a1-3)]GlcNAc(b1-6)]Gal(b1-4)Glc", "summary_of_the_method": "(§1)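 The Consortium for Functional Glycomics database supplied 3228 glycan arrays, of which those lacking an available protein sequence were dropped. The binding signal, a within-array Z-score, was averaged across arrays of the same protein sequence and across linkers. Negative scores can be read as non-binding.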"}, "[2]": {"target": "Fuc(a1-2)Gal(b1-3)[Fuc(a1-4)]GlcNAc(b1-2)Man(a1-3)[Fuc(a1-2)Gal(b1-3)[Fuc(a1-4)]GlcNAc(b1-2)Man(a1-6)]Man(b1-4)GlcNAc(b1-4)GlcNAc", "summary_of_the_method": "as §1"}, "[3]": {"target": "Fuc(a1-2)Gal(b1-4)[Fuc(a1-3)]GlcNAc", "summary_of_the_method": "as §1"}, "Fuc(a1-2)GlcNAc": {"target": "Fuc(a1-2)GlcNAc", "summary_of_the_method": "as §1"}, "[4]": {"target": "Fuc(a1-2)[Gal(a1-3)]Gal(b1-3)GalNAc", "summary_of_the_method": "as §1"}, "[5]": {"target": "Fuc(a1-2)[GalNAc(a1-3)]Gal(b1-4)GlcNAc(b1-2)Man(a1-3)[Fuc(a1-2)[GalNAc(a1-3)]Gal(b1-4)GlcNAc(b1-2)Man(a1-6)]Man(b1-4)GlcNAc(b1-4)GlcNAc", "summary_of_the_method": "as §1"}, "[6]": {"target": "Fuc(a1-2)[GalNAc(a1-3)]Gal(b1-4)GlcNAc(b1-3)Gal(b1-4)GlcNAc", "summary_of_the_method": "as §1"}, "[7]": {"target": "Fuc(a1-2)[GalNAc(a1-3)]Gal(b1-4)GlcNAc(b1-3)Gal(b1-4)GlcNAc(b1-3)Gal(b1-4)GlcNAc", "summary_of_the_method": "as §1"}, "[8]": {"target": "Fuc(a1-2)[GalNAc(a1-3)]Gal(b1-4)[Fuc(a1-3)]GlcNAc(b1-3)GalNAc", "summary_of_the_method": "as §1"}, "[9]": {"target": "Fuc(a1-2)[GalNAc(a1-4)]Gal(b1-4)GlcNAc", "summary_of_the_method": "as §1"}, "[10]": {"target": "Fuc(a1-3)[Gal(b1-4)]Glc6S", "summary_of_the_method": "as §1"}, "[11]": {"target": "Fuc(a1-3)[Gal(b1-4)]GlcNAc(b1-2)Man(a1-3)[Fuc(a1-3)[Gal(b1-4)]GlcNAc(b1-2)Man(a1-6)]Man(b1-4)GlcNAc(b1-4)GlcNAc", "summary_of_the_method": "as §1"}, "[12]": {"target": "Fuc(a1-3)[Gal(b1-4)]GlcNAc(b1-3)Gal(b1-4)[Fuc(a1-3)]GlcNAc", "summary_of_the_method": "as §1"}, "[13]": {"target": "Fuc(a1-3)[Gal(b1-4)]GlcNAc(b1-4)Gal(b1-4)[Fuc(a1-3)]GlcNAc(b1-4)Gal(b1-4)[Fuc(a1-3)]GlcNAc", "summary_of_the_method": "as §1"}, "[14]": {"target": "Fuc(a1-3)[Neu5Ac(a2-3)]Gal(b1-4)GlcNAc(b1-3)GalNAc", "summary_of_the_method": "as §1"}, "Gal(a1-3)Gal(b1-3)GlcNAc": {"target": "Gal(a1-3)Gal(b1-3)GlcNAc", "summary_of_the_method": "as §1"}, "[15]": {"target": "Gal(a1-3)Gal(b1-4)GlcNAc(b1-6)GalNAc", "summary_of_the_method": "as §1"}, "Gal(a1-4)Gal(b1-4)GlcNAc": {"target": "Gal(a1-4)Gal(b1-4)GlcNAc", "summary_of_the_method": "as §1"}, "Gal(b1-2)Gal": {"target": "Gal(b1-2)Gal", "summary_of_the_method": "as §1"}, "Gal(b1-3)GalNAc(b1-3)Gal": {"target": "Gal(b1-3)GalNAc(b1-3)Gal", "summary_of_the_method": "as §1"}, "[16]": {"target": "Gal(b1-3)GalNAc(b1-4)[Neu5Ac(a2-3)]Gal(b1-4)Glc", "summary_of_the_method": "as §1"}, "Gal(b1-3)GlcNAc(b1-2)Man": {"target": "Gal(b1-3)GlcNAc(b1-2)Man", "summary_of_the_method": "as §1"}, "[17]": {"target": "Gal(b1-3)GlcNAc(b1-3)Gal(b1-4)GlcNAc(b1-3)Gal(b1-4)GlcNAc(b1-2)[Gal(b1-3)GlcNAc(b1-3)Gal(b1-4)GlcNAc(b1-3)Gal(b1-4)GlcNAc(b1-6)]Man(a1-6)[Gal(b1-3)GlcNAc(b1-3)Gal(b1-4)GlcNAc(b1-3)Gal(b1-4)GlcNAc(b1-2)Man(a1-3)]Man(b1-4)GlcNAc(b1-4)[Fuc(a1-6)]GlcNAc", "summary_of_the_method": "as §1"}, "[18]": {"target": "Gal(b1-3)GlcNAc(b1-3)Gal(b1-4)GlcNAc(b1-6)[Gal(b1-3)GlcNAc(b1-3)]Gal(b1-4)Glc", "summary_of_the_method": "as §1"}, "[19]": {"target": "Gal(b1-3)GlcNAc(b1-6)[Gal(b1-3)]GalNAc", "summary_of_the_method": "as §1"}, "[20]": {"target": "Gal(b1-3)[Fuc(a1-4)]GlcNAc(b1-2)Man(a1-3)[Gal(b1-3)[Fuc(a1-4)]GlcNAc(b1-2)Man(a1-6)]Man(b1-4)GlcNAc(b1-4)GlcNAc", "summary_of_the_method": "as §1"}, "[21]": {"target": "Gal(b1-4)GlcNAc(b1-2)Man(a1-3)[GlcNAc(b1-4)][Gal(b1-4)GlcNAc(b1-2)Man(a1-6)]Man(b1-4)GlcNAc(b1-4)GlcNAc", "summary_of_the_method": "as §1"}, "[22]": {"target": "Gal(b1-4)GlcNAc(b1-3)Gal(b1-4)GlcNAc(b1-3)Gal(b1-4)GlcNAc(b1-2)[Gal(b1-4)GlcNAc(b1-3)Gal(b1-4)GlcNAc(b1-3)Gal(b1-4)GlcNAc(b1-6)]Man(a1-6)[Gal(b1-4)GlcNAc(b1-3)Gal(b1-4)GlcNAc(b1-3)Gal(b1-4)GlcNAc(b1-2)Man(a1-3)]Man(b1-4)GlcNAc(b1-4)[Fuc(a1-6)]GlcNAc", "summary_of_the_method": "as §1"}, "[23]": {"target": "Gal(b1-4)GlcNAc(b1-3)Gal(b1-4)GlcNAc(b1-3)Gal(b1-4)GlcNAc(b1-3)Gal(b1-4)GlcNAc(b1-3)Gal(b1-4)GlcNAc(b1-2)Man(a1-3)[Gal(b1-4)GlcNAc(b1-3)Gal(b1-4)GlcNAc(b1-3)Gal(b1-4)GlcNAc(b1-3)Gal(b1-4)GlcNAc(b1-3)Gal(b1-4)GlcNAc(b1-2)Man(a1-6)]Man(b1-4)GlcNAc(b1-4)[Fuc(a1-6)]GlcNAc", "summary_of_the_method": "as §1"}, "[24]": {"target": "Gal(b1-4)GlcNAc(b1-3)Gal(b1-4)GlcNAc(b1-6)[Gal(b1-3)]GalNAc", "summary_of_the_method": "as §1"}}, "note": "The sample as a whole holds a higher share of the strongest signals than the screen did.", "data": [{"binder": "B1", "values": [{"measurement": "glycan array binding signal (z-score)", "setting": "[1]", "value": -0.454}, {"measurement": "glycan array binding signal (z-score)", "setting": "[2]", "value": 4.62}, {"measurement": "glycan array binding signal (z-score)", "setting": "[3]", "value": -0.109}, {"measurement": "glycan array binding signal (z-score)", "setting": "Fuc(a1-2)GlcNAc", "value": -0.295}, {"measurement": "glycan array binding signal (z-score)", "setting": "[4]", "value": -0.303}, {"measurement": "glycan array binding signal (z-score)", "setting": "[5]", "value": 3.07}, {"measurement": "glycan array binding signal (z-score)", "setting": "[6]", "value": 2.66}, {"measurement": "glycan array binding signal (z-score)", "setting": "[7]", "value": 3.15}, {"measurement": "glycan array binding signal (z-score)", "setting": "[8]", "value": 0.306}, {"measurement": "glycan array binding signal (z-score)", "setting": "[9]", "value": 2.81}, {"measurement": "glycan array binding signal (z-score)", "setting": "[10]", "value": 0.244}, {"measurement": "glycan array binding signal (z-score)", "setting": "[11]", "value": -0.126}, {"measurement": "glycan array binding signal (z-score)", "setting": "[12]", "value": -0.242}, {"measurement": "glycan array binding signal (z-score)", "setting": "[13]", "value": -0.09}, {"measurement": "glycan array binding signal (z-score)", "setting": "[14]", "value": 4.26}, {"measurement": "glycan array binding signal (z-score)", "setting": "Gal(a1-3)Gal(b1-3)GlcNAc", "value": -0.213}, {"measurement": "glycan array binding signal (z-score)", "setting": "[15]", "value": -0.173}, {"measurement": "glycan array binding signal (z-score)", "setting": "Gal(a1-4)Gal(b1-4)GlcNAc", "value": -0.114}, {"measurement": "glycan array binding signal (z-score)", "setting": "Gal(b1-2)Gal", "value": -0.074}, {"measurement": "glycan array binding signal (z-score)", "setting": "Gal(b1-3)GalNAc(b1-3)Gal", "value": -0.375}, {"measurement": "glycan array binding signal (z-score)", "setting": "[16]", "value": -0.291}, {"measurement": "glycan array binding signal (z-score)", "setting": "Gal(b1-3)GlcNAc(b1-2)Man", "value": -0.119}, {"measurement": "glycan array binding signal (z-score)", "setting": "[17]", "value": 0.092}, {"measurement": "glycan array binding signal (z-score)", "setting": "[18]", "value": -0.34}, {"measurement": "glycan array binding signal (z-score)", "setting": "[19]", "value": -0.205}, {"measurement": "glycan array binding signal (z-score)", "setting": "[20]", "value": 2.87}, {"measurement": "glycan array binding signal (z-score)", "setting": "[21]", "value": -0.311}, {"measurement": "glycan array binding signal (z-score)", "setting": "[22]", "value": 0.257}, {"measurement": "glycan array binding signal (z-score)", "setting": "[23]", "value": 0.027}, {"measurement": "glycan array binding signal (z-score)", "setting": "[24]", "value": 0.365}]}]}
